HDAC3 inh: HDAC3 deacetylase inhibitors, primary screen, biochemical, fluorescence, cell-free homogeneous | Histone deacetylase 3 (Homo sapiens), O15379 | recombinant HDAC3, fluorogenic peptide/trypsin coupled | inhibition, % at 8.3 µM | 0.15% of 320,000 active | AID 2718, 2010; in the data active means inhibition above about 26%, passing the limit was not always enough; inconclusive means no clear call, values can overlap the other calls
PKD1 inh: inhibitors of human PKD1 kinase, biochemical, fluorescence polarization; PKD1 kinase fluorescence polarization assay; inhibition, % (test concentration not listed); AID 797, 2007; Serine/threonine-protein kinase D1 (Homo sapiens), Q15139; 0.056% of 200,000 active
LANA-H2A inh: blockers of LANA interaction with H2A/H2B – biochemical, FP readout, HTS, primary screen; Protein LANA1 (Human herpesvirus 8 type P (isolate GK18)), Q9QR71; cell-free LANA-H2A/H2B peptide, fluorescence polarization; inhibition, % (test concentration not listed); 0.6% of 320,000 active; AID 2629, 2010; in the data active means inhibition mostly above about 10%, no sharp cut-off; inactive means mostly below about 6.7%
Target sequence (Q9QR71 whole entry, looked up): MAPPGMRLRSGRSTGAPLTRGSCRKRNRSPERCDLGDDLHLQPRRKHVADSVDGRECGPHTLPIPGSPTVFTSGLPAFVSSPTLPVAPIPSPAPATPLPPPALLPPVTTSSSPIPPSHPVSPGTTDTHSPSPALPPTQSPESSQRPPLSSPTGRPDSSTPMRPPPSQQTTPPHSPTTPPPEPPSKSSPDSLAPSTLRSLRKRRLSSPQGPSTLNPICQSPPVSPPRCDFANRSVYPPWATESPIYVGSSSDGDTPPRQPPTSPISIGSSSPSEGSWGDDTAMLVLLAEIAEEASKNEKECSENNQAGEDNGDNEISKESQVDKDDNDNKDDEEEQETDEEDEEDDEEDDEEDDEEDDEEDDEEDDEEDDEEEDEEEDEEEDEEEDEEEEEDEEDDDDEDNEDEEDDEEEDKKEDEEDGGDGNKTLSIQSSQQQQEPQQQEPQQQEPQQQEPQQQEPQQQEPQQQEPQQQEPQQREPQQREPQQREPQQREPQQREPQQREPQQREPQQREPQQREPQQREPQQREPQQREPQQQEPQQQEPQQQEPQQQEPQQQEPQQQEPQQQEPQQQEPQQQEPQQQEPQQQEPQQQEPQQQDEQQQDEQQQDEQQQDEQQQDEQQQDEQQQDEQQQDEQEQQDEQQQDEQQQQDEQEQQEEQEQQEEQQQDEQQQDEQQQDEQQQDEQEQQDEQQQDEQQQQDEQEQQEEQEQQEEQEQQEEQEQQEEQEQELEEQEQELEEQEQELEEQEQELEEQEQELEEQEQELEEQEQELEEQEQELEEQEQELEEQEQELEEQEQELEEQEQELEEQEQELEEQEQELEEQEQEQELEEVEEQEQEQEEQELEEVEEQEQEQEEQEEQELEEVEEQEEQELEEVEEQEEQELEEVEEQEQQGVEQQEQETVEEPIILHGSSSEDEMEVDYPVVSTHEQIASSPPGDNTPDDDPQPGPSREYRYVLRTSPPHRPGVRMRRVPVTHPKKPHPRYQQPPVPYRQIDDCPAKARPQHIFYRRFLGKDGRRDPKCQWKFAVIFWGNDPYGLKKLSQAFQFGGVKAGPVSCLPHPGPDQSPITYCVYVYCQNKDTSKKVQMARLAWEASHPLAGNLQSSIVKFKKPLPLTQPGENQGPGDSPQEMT
DSG3 Ab inh: inhibitors of pemphigus antibody binding to DSG3, primary screen, biochemical, bead-based, flow cytometry, scFv-GFP; Desmoglein-3 (Homo sapiens), P32926; binding (percent of control), % at 10 µM; 0.48% of 310,000 active; DSG3-coupled beads, scFv-anti-DSG3-GFP binding; stronger effect = lower value; AID 588358, 2011;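 active means binding more than 3 SD below its plate's average and above zero; inconclusive means below that plate limit but binding exactly zero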;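 further: hits lower antibody fragment binding to DSG3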
VLA-4 inh: inhibition in human VLA-4 binding assay, primary screen, VLA-4 allosteric modulator project, MLPCN library, flow cytometry, VLA-4 expressing cells; Integrin alpha-4 (Homo sapiens), P13612; ligand binding flow cytometry; inhibition, % (about 7 µM as worked out from the volumes in the protocol); 0.2% of 330,000 active; AID 2557, 2010
GRK2 inh: compounds blocking aptamer binding on GRK2 – biochemical, human GRK2, bead flow cytometry, HTS, primary screen | Beta-adrenergic receptor kinase 1 (Homo sapiens), P25098 | inhibition of aptamer binding, % at 10 µM | 0.59% of 330,000 active | FAM-aptamer displacement from GRK2;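 active means inhibition of aptamer binding above 40%, roughly 3 SD of noise, on plates passing a quality check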;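 further: median bead fluorescence of bound FAM aptamer so fluorescent compounds give negative values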
Numbers without * were called inactive; ? = inconclusive; nt = no result shown; + = active, no number. Sampled rows, rich in hits. Any-hit rate of the full collection: about 1.8%. Unless noted, no stated cut-off is given here; in the data, active means inhibition above about 50%; inactive means the rest.

SMILES	HDAC3 inh	PKD1 inh	LANA-H2A inh	DSG3 Ab inh	VLA-4 inh	GRK2 inh
Nc1nc(-c2ccccc2)c(-c2ccccc2)o1	-3	nt	29*	100	17	0
CN(C)C(=O)Cn1cnc2c(cnn2-c2ccc(F)cc2)c1=O	-2	nt	-2	111	1	0
CCN(CC)S(=O)(=O)c1ccc(N2CC(C(=O)NCCc3ccc(Cl)cc3)CC2=O)cc1 (centres undefined)	-6	nt	+	?	1	0
O=c1oc2c(O)c(O)cc3c(=O)oc4c(O)c(O)cc1c4c23	0	12	2	80	34	84*
CC[C@@]1(C(=O)OC)N[C@H](CN(C)C(=O)COC)[C@@H]2C(=O)N(C)C(=O)[C@@H]21	nt	nt	nt	91	17	0
S=C(c1ccc(OCc2ccccc2)cc1)N1CCCC1	-2	nt	-22	119	5	3
O=C(Nc1ccc(NC(=O)c2ccccc2Cl)cc1)c1cccnc1	2	nt	2	109	14	3
O=[N+]([O-])c1ccc(Nc2ccccc2)c2nonc12	3	nt	1	104	-3	2
COc1ccc(OC)c(CN2CCN(C(=O)c3cc4ccccc4cc3O)CC2)c1	7	nt	2	111	-2	4
Cc1ccc(/C=C/C(=O)OCC(=O)c2ccc3c(c2)NC(=O)CO3)o1	2	nt	12	124	7	0
COc1ccc2c(c1)c(N=NC(N)=S)c(O)n2CC(=O)c1ccccc1	0	nt	0	59*	4	3
COc1ccc(-c2sc3ccccc3c2C#CC2(O)CCCCC2)cc1	4	nt	-2	108	25	2
O=C1CSCN1c1cc(Cl)ccc1Cl	-1	75*	5	103	2	0
Cc1cccc(C)c1NC(=O)CN(C)C(=O)c1ccc2c(=O)n3c(nc2c1)CCC3	-12	nt	15*	105	4	4
CCC(=O)N1CCc2cc(S(=O)(=O)CCC(=O)NCc3ccccc3OC)ccc21	1	nt	6	108	6	1
COc1ccc(C2Nc3ccccc3C(=O)N2Cc2ccco2)cc1COc1ccc(NC(C)=O)cc1 (centres undefined)	-24	-2	-7	37*	-3	2
O=C(CSC1=NCCS1)NC(NC(=O)CSC1=NCCS1)c1ccccc1	-9	-4	16*	101	20	2
Cc1ccc(OCC(=O)N2CCN(c3nnc(-c4ccc(C)cc4)c4ccccc34)CC2)cc1	8	-5	-2	106	-12	4
Cc1[nH][nH]c(=O)c1C(c1ccc(-c2cccc(Cl)c2)o1)c1c(C)[nH][nH]c1=O	13	nt	4	89	-9	2
CCOC(=O)c1ccc(COc2ccc(C(C)C)cc2)o1	4	-9	0	116	21	3
C=CCC[C@@H](Cc1ccc(F)cc1)C(=O)OC[C@@H]1CCCN1C(=O)[C@H](CC=C)CC(=O)N[C@H](CO)Cc1ccccc1	18	nt	-8	95	-11	1
COc1ccc(C2(C)NC(=O)N(CC(=O)NCc3ccccc3)C2=O)cc1OC (centres undefined)	-1	nt	25*	95	1	0
COC(=O)[C@@]12CCCCN1[C@H](c1ccc(-c3cccc(Cl)c3)c(OC)c1)[C@@H]1C(=O)N(C)C(=O)[C@@H]12	33*	nt	0	96	30	0
Cc1cc(C)c(NC(=O)CN(C)CC(=O)N(C)CC(=O)Nc2c(Cl)cccc2Cl)c(C)c1	nt	nt	nt	105	10	0
Cc1nnc(NC(=O)CSc2nccn2Cc2ccc(F)cc2)s1	-2	nt	1	nt	-1	42*
SMILES	HDAC3 inh	PKD1 inh	LANA-H2A inh	DSG3 Ab inh	VLA-4 inh	GRK2 inh
O=C(C[n+]1ccc(/C=N/O)cc1)NC1CCCCC1	1	-6	17*	106	1	0
O=C(CS(=O)(=O)c1ccccc1)Nc1ccc(Br)cn1	1	-1	3	59*	-1	0
C[C@H](O)[C@@H]1C(=O)N2CCc3c([nH]c4ccccc34)[C@@H]2C[C@@H]1N(C)C(=O)NC1CCCCC1	nt	nt	nt	93	nt	nt
COc1ccc(C(CC(=O)NCc2ccco2)c2ccc(F)cc2)cc1 (centres undefined)	1	-3	4	31*	6	4
CCCN(C(=O)c1ccc(OCC(C)C)cc1)c1c(N)n(Cc2ccccc2)c(=O)[nH]c1=O	1	nt	-1	99	-3	1
Cc1ccc(C)n1-c1ccc(C(=O)O)cc1	-2	-1	4	nt	17	82*
O=C1NN(c2cccc(Br)c2)C(=O)/C1=C/c1cccs1	4	nt	1	95	2	1
CC(CCc1ccccc1)NC(=O)c1nnc(Cc2ccc(Cl)cc2)o1 (centres undefined)	3	-13	-1	-13*	24	0
CCCCOC(=O)CSc1nc2c(c(=O)[nH]c(=O)n2C)n1C/C=C(\C)Cl	1	2	12*	105	31	3
Cn1c(SCC(=O)NC2CCCCC2)nnc1-c1cc2cc(Cl)ccc2o1	0	-5	-2	64*	-3	0
CCCCn1c(/N=C/c2c[nH]c3ccccc23)nc2ccccc21	31*	1	-1	103	7	1
COc1ccc(C2=NOC(C(=O)NCc3cccnc3)C2)cc1 (centres undefined)	5	nt	-4	103	4	0
CC(OC(=O)c1ccncc1)C(=O)NC1CCCC1 (centres undefined)	0	5	-5	101	5	0
COc1ccc(C(=O)N2CCCC(Nc3ccc(F)cc3)C2)c(OC)c1 (centres undefined)	-1	nt	8	102	7	2
O=C(/C=C/c1ccccc1[N+](=O)[O-])NCCCN1CCCC1=O	2	nt	-1	112	17	0
Cc1nnsc1C(=O)Nc1cccc(Cl)c1	-2	1	25*	88	-3	0
CCOc1ccc(Cn2nnc(C(=O)Nc3cc(C)cc(C)c3)c2N)cc1	1	-15	4	72*	-25	4
Cc1ccc(S(=O)(=O)N2CCN(C)CC2c2ccccc2)cc1 (centres undefined)	-3	nt	-1	99	-22	0

Screens: PubChem BioAssay, several laboratories
